# KDM5B inhibitor: blocks human KDM5B histone demethylase activity. 220,000 compounds, 2.6% hits. KDM5B demethylase, FDH-coupled NADH fluorescence (FDH is formaldehyde dehydrogenase). Q9UGL1. Potency, µM (series often up to 57.7 µM), most hits filed as inhibitors; active = well fitted inhibition curve with a large enough effect; also: 0% is about no effect; nearly all actives have a fitted effect of over 70% in size
#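 qHTS format, multiple compound concentrations. Buffer 50 mM HEPES pH 7.5/0.01% Tween-20; 200 nM KDM5BΔAP final; 10 min compound preincubation; substrate-mix levels 12.5 µM peptide, 25 µM α-KG, 0.25 mM NAD⁺; 30 min RT; ΔRFU.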
# The depositor's hits bear a star; i = inactive; [ ] = another dose, or the depositor's remark. The full list was thinned out, with hits kept by preference. Potency is read from the fitted curve at half-maximal effect.
SMILES,KDM5B inhibitor
Fc1ccc(-c2cnc3n[nH]c(-c4ccccc4)c3n2)cc1,31.6µM*
COc1ccc(OC)c(CN2CCNc3cc(Nc4ccccc4)ncc3C2)c1,i
CCOc1cccc(-c2noc(-c3nnn4c3COC(c3ccc(OC)cc3)C4)n2)c1 (centres undefined),17.8µM*
CCN1CCN(c2ncnc3c2cnn3-c2ccc(C)c(Cl)c2)CC1,i
Cn1cccc1C(=O)N1CCC(Cc2nc(C3CC3)n[nH]2)C1 (centres undefined),i
COc1cccc(-c2cc(C3CCN(C(=O)Nc4cccc(F)c4)CC3)[nH]n2)c1,i
CC(C)(C)C(=O)/C=c1/[nH]c(=O)/c(=C/c2ccc(F)cc2F)s1,i
Cc1nn(CC(=O)NCC2CCCO2)c(=O)c2nc(-c3ccccc3)sc12 (centres undefined),31.6µM*
NC(=O)[C@@H](Cc1c[nH]c2ccccc12)NC(=O)[C@H]1CN(C(=O)c2cccc(F)c2)CCN1C(=O)C1CCNCC1,i
Cc1cc2cc(CNC(=S)Nc3ccc(Br)cc3)ccc2[nH]1,i
CCc1ccc(NC(=O)Cc2csc(COc3cccc(C)c3)n2)cc1,i
CC(=O)c1c(C)[nH]c(C(=O)C(C)OC(=O)c2ccccc2)c1C (centres undefined),i
CC(=O)Nc1cccc(-c2cc3c(ccn3C)c(C(=O)NCc3cccnc3)n2)c1,i
c1ccc(CN2CCC(N3CC(OCC4CC4)C34CCOCC4)CC2)cc1 (centres undefined),i
O=C(c1cc(-c2ccccc2)n[nH]1)N1CCc2c(nc3cc[nH]n3c2=O)C1,22.4µM*
OCCOCCn1cnc(-c2ccccc2)c1-c1ccc(-n2cccn2)cc1,31.6µM*
CCc1noc(-c2cccn3c(CNC(=O)c4cc(Cl)ccc4F)nnc23)n1,28.2µM*
Cc1ccc(CNC(=O)C2CCN(S(=O)(=O)N3CCC(C)CC3)CC2)cc1,i
CCc1ccc2occ(CC(=O)Nc3ccc(C)c(C)c3)c2c1,i
O=C(C1CC1)N1CC2CC(C1)[C@H]1CCCC(=O)N1C2 (some centres undefined),i
COc1ccc(-c2cc3nc4c(c(=O)n3[nH]2)CN(C(=O)c2ccc(Cc3c(C)noc3C)o2)CC4)cc1,28.2µM*
COCCS(=O)(=O)c1ccc(C(=O)OCc2cccc(OC)c2)cc1,i
Cc1cc(C(=O)N2CCCC2)n[nH]1,i
N[C@@H](Cc1ccc(O)cc1)C(=O)N1CCc2c(nc(-c3cccnc3)[nH]c2=O)C1,i
O=C(c1ccc(F)cc1)N1CCC(Oc2cccnc2)C1 (centres undefined),i
SMILES,KDM5B inhibitor
Cc1cc(C)c(CNC(=O)c2nc(-c3ccc(CN(C)C)cc3)cc3[nH]ccc23)c(=O)[nH]1,i
CN1CCC(OC2CCN(S(=O)(=O)c3ccccc3)CC2)CC1,i
COCCC1CN(Cc2nc(-c3cccc(C(F)(F)F)c3)oc2C)CCO1 (centres undefined),i
Cc1cc(C)n(CC(=O)N[C@@H]2CN(Cc3cccnc3)C[C@H]2CN(C)C)n1,i
COc1ccc(CC(=O)N[C@H]2[C@H](O)[C@H](O)C[C@@H]2c2ccc(N3CCOCC3)nc2)cc1,31.6µM*
CC(Sc1nnnn1C)C(=O)c1ccc(Br)cc1 (centres undefined),i
Nc1nnnn1NCc1ccc(-c2ccc(F)cc2)o1,i
COc1ccc(C(=O)N[C@@H]2CCC[C@@H]2C(=O)NCCc2ccccn2)cn1,i
Cc1oc2c(c1C(=O)NCc1cccnc1)CN(Cc1ccc(F)cc1)CC2,i
O=C(c1ccc(Cl)cc1)N1CCC(N2CCCCCC2=O)CC1,i
Cc1noc(C)c1CN1CCc2nc(C(=O)Nc3cccc(C(F)(F)F)c3)oc2CC1,25.1µM*
CC(=O)N(c1nc(COc2ccccc2C(N)=O)cs1)c1cccc(C)c1C,i
Cc1cnc(C(=O)NC2CCc3nn(CC4CC4)c(=O)n3CC2)cn1 (centres undefined),i
CC1(COc2ccccc2)COc2ccc(C(=O)NCc3cnccn3)cc2N1 (centres undefined),i
CCOc1ccc(C(=O)NCc2ccc3c(c2)CCN3C(=O)c2ccccc2)cc1,i
O=C(O)CCC1CCCN(S(=O)(=O)c2ccccc2)C1 (centres undefined),i
CCc1ccc(-c2cc(C(=O)NCC3CCCO3)c3cc(C)ccc3n2)cc1 (centres undefined),i
COc1ccc(C(=O)N2CCc3onc(-c4ccc(C(F)(F)F)cc4)c3C2)o1,10µM*
Cc1ccc2oc(-c3cccc(NC(=O)c4cccc5c(Br)cccc45)c3)nc2c1,i
Cc1ccc(CNC(=O)c2cn(C)c3ccc(S(=O)(=O)N4CCOCC4)cc3c2=O)cc1,i[11.5 µM]
Cc1ccc(C(C)C)c(OCC(=O)Nc2ccc3c(c2)nc(CCn2nc(C)cc2C)n3C)c1,i
CC(C)C(=O)Nc1ccc(C(N)=O)c(Cl)c1,i
COc1cccc(CN2CCc3nc(C(=O)Nc4cccnc4)oc3CC2)c1,i
O=C(COc1ccccc1)N1CCc2c(n(Cc3cccnc3)n(-c3ccccc3)c2=O)C1,i
CC(C)(C)NC(=O)CN(Cc1ccc2c(c1)OCO2)C(=O)CNS(=O)(=O)c1ccc(F)cc1,i
SMILES,KDM5B inhibitor
COc1cc2c(cc1OC)C(C[C@H]1CN(S(=O)(=O)c3ccccc3)CC[C@H]1CC(=O)O)=NCC2,25.1µM*
CCOCCCN1C(=O)c2[nH]nc(-c3ccccc3O)c2C1c1ccc(CC)cc1 (centres undefined),i
CC(C)NC(=O)c1nc(-c2cccnc2)c2cnccn12,35.5µM*
O=C(CN1CC2CC(C1)[C@H]1CCCC(=O)N1C2)NCCCN1CCCC1=O (some centres undefined),i
Cc1nc(Nc2ccc(F)cc2F)sc1C(=O)Nc1ccccc1,i
COc1ccc(-c2[nH]c3c(c2-c2c(-n4cccc4)n(C)c(=O)[nH]c2=O)c(=O)[nH]c(=O)n3C)cc1F,i
CC1(COCC2CC2)COc2ccc(C(=O)Nc3ccccc3)cc2N1 (centres undefined),25.1µM*
COc1ccc(-c2noc([C@@H](C)NC(=O)c3nc4ccccc4[nH]3)c2C(=O)O)cc1,28.2µM*
CCOC(=O)Cc1csc(SC(C)C(=O)NCC(=O)Nc2ccc(F)c(F)c2F)n1 (centres undefined),i
Cc1cccnc1C(=O)N[C@@H]1CN(Cc2ccccc2)C[C@H]1CO,i
Cc1cccc(C)c1N1CCN(C(=O)c2ccc3c(c2)OCO3)CC1,i
Cc1ccc(C)c(-c2nn(CC(=O)Nc3cc(F)ccc3F)c(=O)c3c2CCCC3)c1,i
Cc1cc(-c2cc(-c3ccc(F)cc3)nc3c(C)noc23)ccn1,i
COc1ccc(N2C(=O)CS(=O)(=O)C23C(=O)N(Cc2ccccc2)c2ccccc23)cc1 (centres undefined),i
Cc1ccc(C(=O)N[C@@H]2CN(c3ncccn3)C[C@H]2CO)nc1,20µM*
CC(C)(C)C(=O)NCc1c[nH]c2ncccc12,i
COc1ccc(C)cc1NC(=O)C1(CCO)CC12CCOCC2 (centres undefined),i
CCCNC(=O)[C@@H]1Cc2cn(Cc3cccnc3)c3cccc(c23)[C@H](CC(C)C)N1,i
Cc1ccc2nc(-c3ccc(C)s3)cc(C(=O)NCCN3CCOCC3)c2c1,i
CN(C)C(=O)c1ccc2c(c1)n(Cc1ccc(F)cc1)c(=O)c1ccnn12,28.2µM*

# Compound activity (PubChem BioAssay)
